Assay results published in PubChem BioAssay AID624330 (Southern Research Specialized Biocontainment Screening …, 2012).
Among all 340,000 compounds or so, about 2,100 (0.62%) were called active.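 The calls were made as follows: active = first-screen hits whose inhibition reached a set limit at any dose in the follow-up dose series; inconclusive = inhibition above the set first-screen limit but never retested; inactive = the rest.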 These entries were drawn from the full list. Results with a measured potency or affinity are listed apart.

target: Rac GTPase-activating protein 1 (Homo sapiens) (UniProt Q9H0H5); test: MgcRacGAP GTPase-activating activity inhibitors, confirmation, biochemical, ADP Hunter fluorescence, primary and confirmatory (AID 624330); conditions: MgcRacGAP-stimulated Rac1 GTP hydrolysis, at 30 µM, hits give high values, GST-tagged Rac1 F28L mutant substrate;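 also: fluorescence reports GDP produced by GAP-driven GTP hydrolysis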
Sequence (Q9H0H5 whole entry, looked up): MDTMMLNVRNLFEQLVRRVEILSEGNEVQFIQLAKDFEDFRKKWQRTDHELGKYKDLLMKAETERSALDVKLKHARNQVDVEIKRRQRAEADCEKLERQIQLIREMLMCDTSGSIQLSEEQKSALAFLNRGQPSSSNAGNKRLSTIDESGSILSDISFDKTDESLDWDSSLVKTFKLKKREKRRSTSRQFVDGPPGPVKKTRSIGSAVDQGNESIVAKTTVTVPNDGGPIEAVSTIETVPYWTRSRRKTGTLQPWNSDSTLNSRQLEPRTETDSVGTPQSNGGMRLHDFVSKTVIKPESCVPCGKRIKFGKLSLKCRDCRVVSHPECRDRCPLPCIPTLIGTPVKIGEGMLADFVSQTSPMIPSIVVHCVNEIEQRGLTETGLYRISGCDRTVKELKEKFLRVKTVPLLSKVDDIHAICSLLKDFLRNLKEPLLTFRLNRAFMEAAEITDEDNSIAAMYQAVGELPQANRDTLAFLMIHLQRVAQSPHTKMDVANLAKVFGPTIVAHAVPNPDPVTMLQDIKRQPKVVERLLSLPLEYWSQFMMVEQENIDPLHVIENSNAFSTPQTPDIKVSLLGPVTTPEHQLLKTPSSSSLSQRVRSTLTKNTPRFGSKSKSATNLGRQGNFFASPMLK

inhibition, inactive:
CC[C@@]1(C(=O)OC)N[C@H](CN(C)C(=O)COC)[C@@H]2C(=O)N(C)C(=O)[C@@H]21 6.93%
CC1CC(C)CN(CCCCOc2ccc([N+](=O)[O-])cc2)C1 (configuration not stated) 19.1%
CCOC(=O)C1=C(C)NC(=O)NC1/C=C\c1ccccc1 (configuration not stated) 15.6%
CCOc1ccc(CCNC(=O)C2=C(C)C(=O)OC23CCC(C)CC3)cc1 (configuration not stated) 8.86%
CN1CCN(c2ccc(NC(=S)NC(=O)c3cccc4c(Cl)cccc34)cc2)CC1 9.96%
CCCCNS(=O)(=O)c1cc2c3c(c1)CCN3C(=O)CC2 10.4%
COc1ccc(S(=O)(=O)NCc2cn3c(C)csc3n2)cc1F 7.58%
CN(Cc1nc2ccccc2c(=O)[nH]1)C(=O)COc1ccccc1Cc1ccccc1 4.16%
CNc1ccc(/C=C2\COc3ccccc3C2=O)cc1[N+](=O)[O-] 9.69%
O=C1C(=Cc2ccccc2[N+](=O)[O-])Cc2ccccc21 5.54%
Cc1cc2oc(=O)c(CC(=O)NCCCO)c(C)c2c2occ(C(C)(C)C)c12 4.92%
CCOc1cc(/C=N/NC(=O)c2cccnc2)ccc1OCC(N)=O 3.29%
O=C(OCc1nnc(-c2ccccc2)o1)c1cn(-c2ccccc2)nc1-c1ccccc1 4.52%
O=C1CC(c2cccs2)c2ccc3ccccc3c2N1 (configuration not stated) 6.36%
OC1CCN(Cc2cccc3ccccc23)CC1 14.2%
COc1ccc(-c2nnn(CC(=O)NCCc3c[nH]c4ccccc34)n2)cc1OC 7.85%
COc1cc(/C=C2/C(=O)NN(c3ccccc3)C2=O)cc(Br)c1O 23.7%
COc1cc(/C=C2/C(=O)NN(c3ccc(F)cc3)C2=O)cc(Cl)c1O 20.4%
COc1cccc(C2=CC(=O)C[C@H](c3ccc4c(c3)OCO4)C2)c1OC 6.37%
O=c1c2ccccc2ncn1-c1cccc(Cl)c1 5.62%
Cc1nn(-c2ccc(Cl)cc2Cl)c(=O)c2ccccc12 -1.03%
CC1=CC(C)(C)N(C)C(=O)N1c1ccc(Cl)cc1 6.14%
O=c1c2ccccc2sn1-c1ccc(S(=O)(=O)N2CCCCC2)cc1 10.2%
O=c1c2cc([N+](=O)[O-])ccc2sn1-c1ccccc1 17.4%
O=c1c2ccccc2sc2ccc(Cl)cc12 5.89%
Cc1cc(=O)cc(C)n1-c1ccc(Cl)cc1 5%
O=c1c2ccccc2cnn1-c1ccc(Cl)cc1 1.97%
